Data as given in PubChem BioAssay (EPA / NIEHS).
Activity calls are given as the source filed them. The calls were made as follows: active = hit-call score of the fitted dose curve at least 0.9, where 1 is the maximum; inactive = score below 0.9.

Legend:
[1] = read-out: Interleukin-1 alpha (IL1a), IL1A (gene 3552); test: BSK_KF3CT_IL1a: BioMAP Diversity Plus: KF3CT Assay for Interleukin-1 alpha (IL1a) Biomarker Activity (AID 2283070); conditions: primary human keratinocytes with fibroblasts; actives raise or lower the signal
Method in brief: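 Human keratinocyte plus foreskin fibroblast primary co-culture, sampled 24 h after chemical dosing. IL-1a measured by ELISA; responses fitted bidirectionally against DMSO baseline (negative control), so gain or loss of signal both count.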

[2] = read-out: TIMP metallopeptidase inhibitor 2 (TIMP2), TIMP2 (gene 7077); test: BSK_KF3CT_TIMP2: BioMAP Diversity Plus: KF3CT Assay for TIMP metallopeptidase inhibitor 2 (TIMP2) Biomarker Activity (AID 2283071); conditions: primary human keratinocytes with fibroblasts; actives raise or lower the signal
Method in brief: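 Human primary keratinocyte/foreskin fibroblast co-culture dosed with chemical and sampled at 24 h. TIMP-2 levels quantified by ELISA; bidirectional fitting against DMSO negative control as baseline.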

[3] = read-out: Transforming growth factor beta 1 (TGFb1), TGFB1 (gene 7040); test: BSK_KF3CT_TGFb1: BioMAP Diversity Plus: KF3CT Assay for Transforming growth factor beta 1 (TGFb1) Biomarker Activity (AID 2283072); conditions: primary human keratinocytes with fibroblasts; actives raise or lower the signal
Method in brief: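 Human keratinocyte plus foreskin fibroblast primary co-culture, dosed with chemical for 24 h. TGF-b1 quantified by ELISA. Activity fitted bidirectionally against DMSO negative control as baseline.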

[4] = read-out: C-C motif chemokine 2 (Homo sapiens) (UniProt P13500); test: BSK_KF3CT_MCP1: BioMAP Diversity Plus: KF3CT Assay for Monocyte Chemoattractant Protein 1 (MCP1/CCL2) Biomarker Activity (AID 2283073); conditions: primary human keratinocytes with fibroblasts; actives raise or lower the signal
Method in brief: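 ELISA read-out of MCP-1, 24 h post-dose, in primary human skin keratinocytes co-cultured with fibroblasts. Parallel SRB staining monitors cytotoxicity; changes fitted both directions relative to DMSO.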

[5] = read-out: Matrix Metallopeptidase 9 (MMP9), MMP9 (gene 4318); test: BSK_KF3CT_MMP9: BioMAP Diversity Plus: KF3CT Assay for Matrix Metallopeptidase 9 (MMP9) Biomarker Activity (AID 2283074); conditions: primary human keratinocytes with fibroblasts; actives raise or lower the signal
Method in brief: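 Keratinocyte plus foreskin fibroblast human primary skin co-culture was dosed with chemical and MMP-9 was quantified by ELISA 24 h later. Bidirectional curve fitting used DMSO as negative control and activity baseline.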

[6] = read-out: urokinase plasminogen activator (uPA), PLAU (gene 5328); test: BSK_KF3CT_uPA: BioMAP Diversity Plus: KF3CT Assay for urokinase plasminogen activator (uPA) Biomarker Activity (AID 2283075); conditions: primary human keratinocytes with fibroblasts; actives raise or lower the signal
Method in brief: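 Human keratinocyte plus foreskin fibroblast primary co-culture exposed to chemical for 24 h. uPA levels were quantified by ELISA, and activity was fitted bidirectionally against a DMSO negative-control baseline.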

CD40, CD40 (gene 958) [7] = test: BSK_LPS_CD40: BioMAP Diversity Plus: LPS Assay for CD40 Biomarker Activity (AID 2283076); conditions: primary human HUVEC with PBMC; actives raise or lower the signal
Method in brief: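 In the LPS system of human endothelial cells with peripheral blood mononuclear cells, CD40 levels were read by ELISA 24 h post-treatment. Signal changes in either direction were fitted against the DMSO baseline, with parallel SRB protein staining.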

[8] = read-out: E-selectin (Homo sapiens) (UniProt P16581); test: BSK_LPS_Eselectin: BioMAP Diversity Plus: LPS Assay for Eselectin Biomarker Activity (AID 2283077); conditions: primary human HUVEC with PBMC; actives raise or lower the signal
Method in brief: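 E-selectin ELISA on LPS-stimulated endothelial cell/PBMC co-cultures, read 24 h post-treatment; gains and losses fitted against DMSO. Parallel SRB staining (0.1% SRB after 10% TCA fixation, 560 nm) flags overt cytotoxicity.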

[9] = read-out: Interleukin-8 (IL8), CXCL8 (gene 3576); test: BSK_LPS_IL8: BioMAP Diversity Plus: LPS Assay for Interleukin-8 (IL8) Biomarker Activity (AID 2283078); conditions: primary human HUVEC with PBMC; actives raise or lower the signal
Method in brief: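 ELISA read-out of IL-8 after 24 h chemical treatment of LPS-activated endothelial/PBMC human primary co-cultures. Changes either up or down relative to DMSO; overt cytotoxicity checked by sulforhodamine B staining in parallel wells.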

[10] = BSK_LPS_SRB: Viability Assessment in the BioMAP Diversity Plus: LPS Assay (AID 2283079); conditions: primary human HUVEC with PBMC;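 also: total protein by sulforhodamine B absorbance as a cytotoxicity measure; measured one day after compound addition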
Method in brief: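 SRB viability endpoint: cells fixed with 10% TCA, stained with 0.1% SRB, read at 560 nm, 24 h post-dose. HUVEC/PBMC co-culture; signal change in either direction scored relative to DMSO.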

[11] = read-out: Interleukin-1 alpha (IL1a), IL1A (gene 3552); test: BSK_LPS_IL1a: BioMAP Diversity Plus: LPS Assay for Interleukin-1 alpha (IL1a) Biomarker Activity (AID 2283080); conditions: primary human HUVEC with PBMC; actives raise or lower the signal
Method in brief: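 Readout is IL-1a level by ELISA, 24 h post-dose, fitted as gain or loss relative to DMSO. System: LPS-activated human primary co-culture of vascular endothelium and peripheral blood mononuclear cells, with parallel SRB total-protein cytotoxicity.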

[12] = read-out: Monocyte Chemoattractant Protein-1 (MCP1), CCL2 (gene 6347); test: BSK_LPS_MCP1: BioMAP Diversity Plus: LPS Assay for Monocyte Chemoattractant Protein-1 (MCP1) Biomarker Activity (AID 2283081); conditions: primary human HUVEC with PBMC; actives raise or lower the signal
Method in brief: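 Secreted MCP-1 read by ELISA at 24 h post-dosing in an LPS-activated co-culture of endothelial cells with peripheral blood mononuclear cells. Fits run in both directions, DMSO as baseline; parallel SRB staining tracks overt cytotoxicity.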

[13] = BSK_LPS_PGE2: BioMAP Diversity Plus: LPS Assay for Prostaglandin E2 (PGE2) Biomarker Activity (AID 2283082); conditions: primary human HUVEC with PBMC; actives raise or lower the signal
Method in brief: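 HUVEC plus PBMC co-culture stimulated with LPS; secreted PGE2 quantified by ELISA 24 h after chemical dosing. Activity fitted bidirectionally against DMSO as negative control and baseline; parallel SRB total-protein staining served as cytotoxicity check.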

[14] = read-out: Macrophage colony-stimulating factor (MCSF), CSF1 (gene 1435); test: BSK_LPS_MCSF: BioMAP Diversity Plus: LPS Assay for Macrophage colony-stimulating factor (MCSF) Biomarker Activity (AID 2283083); conditions: primary human HUVEC with PBMC; actives raise or lower the signal
Method in brief: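 Bidirectional fitting against DMSO was applied to M-CSF levels read by ELISA at 24 h post-dose. The system pairs human umbilical vein endothelium with peripheral blood mononuclear cells; parallel SRB staining tracked cytotoxicity.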

[15] = read-out: Tissue Factor, F3 (gene 2152); test: BSK_LPS_TissueFactor: BioMAP Diversity Plus: LPS Assay for Tissue Factor Biomarker Activity (AID 2283084); conditions: primary human HUVEC with PBMC; actives raise or lower the signal
Method in brief: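 Compound was added to an endothelial cell/PBMC co-culture, and after 24 h tissue factor (CD142) was read by ELISA. Gain or loss of signal was fitted against a DMSO baseline, and parallel SRB staining (560 nm) tracked overt cytotoxicity.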

[16] = read-out: Tumor necrosis factor (Homo sapiens) (UniProt P01375); test: BSK_LPS_TNFa: BioMAP Diversity Plus: LPS Assay for Tumour Necrosis Factor alpha (TNFa) Biomarker Activity (AID 2283085); conditions: primary human HUVEC with PBMC; actives raise or lower the signal
Method in brief: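 Human umbilical vein endothelial cells co-cultured with PBMC were exposed to test chemical and TNFa measured by ELISA 24 h after dosing. Bidirectional curve fitting was done relative to DMSO as negative control and baseline.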

[17] = read-out: Vascular cell adhesion molecule 1 (VCAM1), VCAM1 (gene 7412); test: BSK_LPS_VCAM1: BioMAP Diversity Plus: LPS Assay for Vascular cell adhesion molecule 1 (VCAM1) Biomarker Activity (AID 2283086); conditions: primary human HUVEC with PBMC; actives raise or lower the signal
Method in brief: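 Human umbilical vein endothelial cells co-cultured with peripheral blood mononuclear cells under LPS stimulation were exposed to test chemical for 24 h. VCAM-1 levels were then measured by ELISA, with bidirectional curve fitting relative to DMSO as negative control and baseline.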

CD38, CD38 (gene 952) = test: BSK_SAg_CD38: BioMAP Diversity Plus: SAg Assay for CD38 Biomarker Activity (AID 2283087); conditions: primary human HUVEC with PBMC; actives raise or lower the signal
Method in brief: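 Fluorescence ELISA of cell-surface CD38 served as the read-out, with either increase or decrease fitted against DMSO controls. Cells were a human umbilical vein endothelium plus PBMC co-culture under SEB/TSST-1 stimulation, measured 24 h after dosing.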

CD40, CD40 (gene 958) [18] = test: BSK_SAg_CD40: BioMAP Diversity Plus: SAg Assay for CD40 Biomarker Activity (AID 2283088); conditions: primary human HUVEC with PBMC; actives raise or lower the signal
Method in brief: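 CD40 is measured by fluorescence ELISA in an endothelial/PBMC primary human co-culture at 24 h post-dose. Fitting is bidirectional, DMSO baseline. Parallel SRB staining (560 nm) flags cytotoxicity.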

CD69, CD69 (gene 969) = test: BSK_SAg_CD69: BioMAP Diversity Plus: SAg Assay for CD69 Biomarker Activity (AID 2283089); conditions: primary human HUVEC with PBMC; actives raise or lower the signal
Method in brief: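 Primary human vascular co-culture (umbilical vein endothelium with peripheral blood mononuclear cells) exposed to test chemical for 24 h. CD69 levels quantified by fluorescence ELISA; DMSO served as negative control for bidirectional fitting.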

Measured: outcome

Sequence of E-selectin (Homo sapiens) (P16581 whole entry, looked up): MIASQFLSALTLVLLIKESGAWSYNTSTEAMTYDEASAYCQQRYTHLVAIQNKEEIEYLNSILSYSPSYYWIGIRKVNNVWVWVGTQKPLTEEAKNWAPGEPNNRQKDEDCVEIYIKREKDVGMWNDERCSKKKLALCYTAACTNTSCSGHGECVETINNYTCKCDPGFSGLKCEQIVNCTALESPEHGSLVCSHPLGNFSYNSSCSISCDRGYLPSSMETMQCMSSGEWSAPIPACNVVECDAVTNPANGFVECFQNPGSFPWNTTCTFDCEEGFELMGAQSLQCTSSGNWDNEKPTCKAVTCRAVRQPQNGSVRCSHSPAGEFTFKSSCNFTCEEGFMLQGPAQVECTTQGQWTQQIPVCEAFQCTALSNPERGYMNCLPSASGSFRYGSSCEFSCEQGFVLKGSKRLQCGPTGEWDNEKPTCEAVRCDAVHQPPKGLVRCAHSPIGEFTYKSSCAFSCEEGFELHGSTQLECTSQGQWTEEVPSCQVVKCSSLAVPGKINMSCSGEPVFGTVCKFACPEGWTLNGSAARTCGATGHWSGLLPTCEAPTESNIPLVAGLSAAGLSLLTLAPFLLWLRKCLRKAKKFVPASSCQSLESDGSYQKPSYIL
Sequence of Tumor necrosis factor (Homo sapiens) (P01375 whole entry, looked up): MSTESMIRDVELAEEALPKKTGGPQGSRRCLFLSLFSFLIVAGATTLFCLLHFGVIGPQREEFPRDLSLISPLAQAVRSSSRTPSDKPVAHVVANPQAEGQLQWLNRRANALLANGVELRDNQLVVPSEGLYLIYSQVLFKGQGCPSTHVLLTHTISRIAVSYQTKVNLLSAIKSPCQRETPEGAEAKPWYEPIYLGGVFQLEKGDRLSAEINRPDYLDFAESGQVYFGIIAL

CCCCC(CC)COC(=O)c1c(Br)c(Br)c(Br)c(Br)c1C(=O)OCC(CC)CCCC (stereo not drawn)
inactive: [1] | [2] | [3] | [4] | [5] | [6] | CD40, CD40 (gene 958) [7] | [8] | [9] | [10] | [11] | [12] | [13] | [14] | [15] | [16] | [17] | CD38, CD38 (gene 952) | CD40, CD40 (gene 958) [18] | CD69, CD69 (gene 969)

O=[N+]([O-])c1ccc(Cl)c(Cl)c1
inactive: [1] | [2] | [3] | [4] | [5] | [6] | CD40, CD40 (gene 958) [7] | [8] | [9] | [10] | [11] | [12] | [13] | [14] | [15] | [16] | [17] | CD38, CD38 (gene 952) | CD40, CD40 (gene 958) [18]

CCN(CC)c1ccccc1
inactive: [1] | [2] | [3] | [4] | [5] | [6] | CD40, CD40 (gene 958) [7] | [8] | [9] | [10] | [11] | [12] | [13] | [14] | [15] | [16] | [17] | CD38, CD38 (gene 952) | CD40, CD40 (gene 958) [18] | CD69, CD69 (gene 969)

ClC(Cl)c1ccccc1
inactive: [1] | [2] | [3] | [4] | [5] | [6] | CD40, CD40 (gene 958) [7] | [8] | [9] | [10] | [11] | [12] | [13] | [14] | [15] | [16] | [17] | CD38, CD38 (gene 952) | CD40, CD40 (gene 958) [18] | CD69, CD69 (gene 969)

Cc1ccc(N)cc1N
inactive: [1] | [2] | [3] | [4] | [5] | [6] | CD40, CD40 (gene 958) [7] | [8] | [9] | [10] | [11] | [12] | [13] | [14] | [15] | [16] | [17] | CD38, CD38 (gene 952) | CD40, CD40 (gene 958) [18] | CD69, CD69 (gene 969)

CCOC(=O)c1ccccc1C(=O)OCC
inactive: [1] | [2] | [3] | [4] | [5] | [6] | CD40, CD40 (gene 958) [7] | [8] | [9] | [10] | [11] | [12] | [13] | [14] | [15] | [16] | [17] | CD38, CD38 (gene 952) | CD40, CD40 (gene 958) [18]
